Reference: PubChem BioAssay (NCI)
Compounds without any hit were thinned out: in the full panel of roughly 79,000, 15% have a hit. A number with no mark means an inactive call. Active and inactive are the calls of the source. No stated cut-off is given here; in the data, active means growth inhibition above about 70%; inactive means the rest.

Legend:
[1] = NCI Yeast Anticancer Drug Screen. Data for the mec2-1 strain (AID 157); conditions: S. cerevisiae mec2-1 strain, hits give high values
Method in brief: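 Compounds were applied to mec2-1 yeast cells. Their growth was then compared with that of vehicle-treated cultures to give growth inhibition.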

[2] = NCI Yeast Anticancer Drug Screen. Data for the sgs1 mgt1 strain (AID 161);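 further: 0% = growth of cultures given vehicle only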; conditions: S. cerevisiae sgs1 mgt1 strain, hits give high values
Method in brief: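 Growth of a repair-deficient yeast mutant was monitored after compound treatment and expressed as inhibition relative to vehicle-treated cultures.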

[3] = NCI Yeast Anticancer Drug Screen. Data for the CLN2oe strain (AID 163);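 further: 0% = growth of vehicle-only control cultures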; conditions: S. cerevisiae CLN2oe strain, hits give high values
Method in brief: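 Cells of an engineered yeast line with disturbed cell-cycle regulation are treated with compound. Inhibition of growth is then calculated relative to the vehicle-treated reference.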

[4] = NCI Yeast Anticancer Drug Screen. Data for the cln2 rad14 strain (AID 165);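 further: 0% = growth equal to vehicle treated cultures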; conditions: S. cerevisiae cln2 rad14 strain, hits give high values
Method in brief: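 Strain: cln2 rad14 yeast, altered in cell cycle control and DNA damage repair. Read-out: growth inhibition vs vehicle.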

[5] = NCI Yeast Anticancer Drug Screen. Data for the bub3 strain (AID 167); conditions: S. cerevisiae bub3 mutant strain, hits give high values
Method in brief: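 Yeast carrying a defined mutation is treated with each compound, and growth is compared with that of vehicle-exposed cells to give inhibition.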

[6] = NCI Yeast Anticancer Drug Screen. Data for the wt2 strain (AID 169);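 further: 0% = growth of vehicle-treated yeast cultures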; conditions: S. cerevisiae wt2 strain growth inhibition, hits give high values
Method in brief: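 Growth of compound-treated yeast is measured and expressed as inhibition relative to vehicle-only controls.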

[7] = NCI Yeast Anticancer Drug Screen. Data for the mlh1 strain (AID 171);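 further: 0% = growth of vehicle-treated control cultures of the same strain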; conditions: S. cerevisiae mlh1 strain growth inhibition, hits give high values
Method in brief: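 Test agents were incubated with yeast bearing a defined DNA damage repair or cell cycle control alteration; values are growth inhibition normalised to vehicle-treated cultures.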

[8] = NCI Yeast Anticancer Drug Screen. Data for the sgs1 strain (AID 173);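 further: 0% = growth of vehicle-only control cultures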; conditions: S. cerevisiae sgs1 mutant, hits give high values
Method in brief: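 Strain with an altered DNA repair or cell cycle pathway exposed to compound. Growth then measured. Value = inhibition versus vehicle control.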

[9] = NCI Yeast Anticancer Drug Screen. Data for the mlh1 rad18 strain (AID 175); conditions: S. cerevisiae mlh1 rad18 strain growth inhibition, hits give high values
Method in brief: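 A repair-deficient yeast strain is exposed to test compound, and growth is scored relative to vehicle-treated controls.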

[10] = NCI Yeast Anticancer Drug Screen. Data for the rad18 strain (AID 177); conditions: S. cerevisiae rad18 mutant growth inhibition, hits give high values
Method in brief: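 DNA-repair-defective yeast; compound treatment; growth inhibition scored against vehicle.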

[11] = NCI Yeast Anticancer Drug Screen. Data for the wt1 strain (AID 149);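 further: 0% = growth of vehicle-treated wt1 cultures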; conditions: S. cerevisiae wt1 strain (SPY 50644) growth inhibition, hits give high values
Method in brief: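 wt1 yeast, compound-treated; % growth inhibition vs vehicle control.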

[12] = NCI Yeast Anticancer Drug Screen. Data for the rad50EPP+ strain (AID 151);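 further: 0% = growth of vehicle-treated control cultures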; conditions: S. cerevisiae rad50 mutant strain, hits give high values
Method in brief: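 Measured: growth inhibition of rad50EPP+ yeast. Reference: vehicle-treated controls. Screen uses strains with defined genetic alterations in DNA damage repair or cell cycle control.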

[13] = NCI Yeast Anticancer Drug Screen. Data for the mgt1 strain (AID 153); conditions: S. cerevisiae mgt1 mutant growth inhibition, hits give high values
Method in brief: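 Compounds were applied to mgt1 mutant yeast, and growth was then compared against vehicle-treated control cultures to give percent inhibition.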

[14] = NCI Yeast Anticancer Drug Screen. Data for the rad50 strain (AID 155);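 further: 0% = growth of vehicle-only cultures of the same strain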; conditions: S. cerevisiae rad50 strain growth inhibition, hits give high values
Method in brief: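 Genetically altered yeast (DNA repair pathway); compound treatment; growth inhibition vs vehicle ctrl.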

[15] = NCI Yeast Anticancer Drug Screen. Data for the rad14 strain (AID 159);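 further: 0% = growth of vehicle-treated control cultures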; conditions: S. cerevisiae rad14 strain growth inhibition, hits give high values
Method in brief: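 Test compounds were applied to a repair-deficient yeast strain. Its growth was then compared with that of cultures given vehicle alone, and inhibition was expressed relative to those controls.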

[16] = at 5.0 µM (retest, dose inferred, filed as 0.5)
[17] = at 50.0 µM (retest, dose inferred, filed as 5.0)

O=C(Nc1ccc(Cl)cc1)Nc1nnc2nc(C(C(=O)c3cccc([N+](=O)[O-])c3Cl)c3nc4nnc(NC(=O)Nc5ccc(Cl)cc5)n4[nH]c3=O)c(=O)[nH]n12
growth inhibition ([1]; at 100.0 µM): 68%
growth inhibition [2, 16]: 2%
growth inhibition [2, 17]: 28%
growth inhibition ([2]; at 50.0 µM): 99% (active)
growth inhibition ([3]; at 1.2 µM): -6%
growth inhibition ([3]; at 3.7 µM): -8%
growth inhibition ([3]; at 11.0 µM): -5%
growth inhibition ([3]; at 33.0 µM): -12%
growth inhibition ([3]; at 100.0 µM): 37%
growth inhibition [4, 16]: -8%
growth inhibition [4, 17]: 14%
growth inhibition ([4]; at 50.0 µM): 99.2% (active)
growth inhibition ([5]; at 1.2 µM): -5%
growth inhibition ([5]; at 3.7 µM): -5%
growth inhibition [5, 16]: -22%
growth inhibition ([5]; at 11.0 µM): -7%
growth inhibition ([5]; at 33.0 µM): -8%
growth inhibition [5, 17]: 22%
growth inhibition ([5]; at 50.0 µM): 99.5% (active)
growth inhibition ([5]; at 100.0 µM): 64%
growth inhibition ([6]; at 1.2 µM): -1%
growth inhibition ([6]; at 3.7 µM): -2%
growth inhibition ([6]; at 11.0 µM): -2%
growth inhibition ([6]; at 33.0 µM): -2%
growth inhibition ([6]; at 100.0 µM): 32%
growth inhibition ([7]; at 1.2 µM): 1%
growth inhibition ([7]; at 3.7 µM): -2%
growth inhibition ([7]; at 11.0 µM): 2%
growth inhibition ([7]; at 33.0 µM): -1%
growth inhibition ([7]; at 100.0 µM): 35%
growth inhibition ([8]; at 1.2 µM): -1%
growth inhibition ([8]; at 3.7 µM): 0%
growth inhibition ([8]; at 11.0 µM): -2%
growth inhibition ([8]; at 33.0 µM): 1%
growth inhibition ([8]; at 100.0 µM): 60%
growth inhibition [9, 16]: -20%
growth inhibition [9, 17]: 55%
growth inhibition ([9]; at 50.0 µM): 99.4% (active)
growth inhibition ([10]; at 1.2 µM): -1%
growth inhibition ([10]; at 3.7 µM): -3%
growth inhibition ([10]; at 11.0 µM): -12%
growth inhibition ([10]; at 33.0 µM): -2%
growth inhibition ([10]; at 100.0 µM): 45%

CN(C)CCNc1ccc2ncnc3c2c1C(=O)c1ccccc1-3
growth inhibition ([11]; at 1.2 µM): 7%
growth inhibition ([11]; at 3.7 µM): 8%
growth inhibition ([11]; at 11.0 µM): 15%
growth inhibition ([11]; at 33.0 µM): 28%
growth inhibition ([11]; at 100.0 µM): 34%
growth inhibition ([12]; at 1.2 µM): 90% (active)
growth inhibition ([12]; at 3.7 µM): 90% (active)
growth inhibition ([12]; at 11.0 µM): 93% (active)
growth inhibition ([12]; at 33.0 µM): 95% (active)
growth inhibition ([12]; at 100.0 µM): 95% (active)
growth inhibition ([13]; at 1.2 µM): 2%
growth inhibition ([13]; at 3.7 µM): 6%
growth inhibition ([13]; at 11.0 µM): 22%
growth inhibition ([13]; at 33.0 µM): 25%
growth inhibition ([13]; at 100.0 µM): 38%
growth inhibition ([14]; at 1.2 µM): 94% (active)
growth inhibition ([14]; at 3.7 µM): 95% (active)
growth inhibition [14, 16]: 84% (active)
growth inhibition ([14]; at 11.0 µM): 96% (active)
growth inhibition ([14]; at 33.0 µM): 96% (active)
growth inhibition [14, 17]: 97% (active)
growth inhibition ([14]; at 50.0 µM): 76% (active)
growth inhibition ([14]; at 100.0 µM): 96% (active)
growth inhibition ([1]; at 1.2 µM): 22%
growth inhibition ([1]; at 3.7 µM): 21%
growth inhibition [1, 16]: 15%
growth inhibition ([1]; at 11.0 µM): 32%
growth inhibition ([1]; at 33.0 µM): 45%
growth inhibition [1, 17]: 48%
growth inhibition ([1]; at 50.0 µM): 68.6%
growth inhibition ([1]; at 100.0 µM): 53%
growth inhibition ([15]; at 1.2 µM): 16%
growth inhibition ([15]; at 3.7 µM): 15%
growth inhibition ([15]; at 11.0 µM): 20%
growth inhibition ([15]; at 33.0 µM): 37%
growth inhibition ([15]; at 100.0 µM): 44%
growth inhibition [2, 16]: -21%
growth inhibition [2, 17]: 56%
growth inhibition ([2]; at 50.0 µM): 77.4% (active)
growth inhibition ([3]; at 1.2 µM): 5%
growth inhibition ([3]; at 3.7 µM): 8%
growth inhibition ([3]; at 11.0 µM): 26%
growth inhibition ([3]; at 33.0 µM): 59%
growth inhibition ([3]; at 100.0 µM): 74% (active)
growth inhibition [4, 16]: 2%
growth inhibition [4, 17]: 51%
growth inhibition ([4]; at 50.0 µM): 66.9%
growth inhibition ([5]; at 1.2 µM): -8%
growth inhibition ([5]; at 3.7 µM): -2%
growth inhibition [5, 16]: 33%
growth inhibition ([5]; at 11.0 µM): 11%
growth inhibition ([5]; at 33.0 µM): 21%
growth inhibition [5, 17]: 31%
growth inhibition ([5]; at 50.0 µM): 74.2% (active)
growth inhibition ([5]; at 100.0 µM): 36%
growth inhibition ([6]; at 1.2 µM): 8%
growth inhibition ([6]; at 3.7 µM): 10%
growth inhibition ([6]; at 11.0 µM): 20%
growth inhibition ([6]; at 33.0 µM): 49%
growth inhibition ([6]; at 100.0 µM): 56%
growth inhibition ([7]; at 1.2 µM): 10%
growth inhibition ([7]; at 3.7 µM): 14%
growth inhibition ([7]; at 11.0 µM): 28%
growth inhibition ([7]; at 33.0 µM): 41%
growth inhibition ([7]; at 100.0 µM): 46%
growth inhibition ([8]; at 1.2 µM): 9%
growth inhibition ([8]; at 3.7 µM): 8%
growth inhibition ([8]; at 11.0 µM): 24%
growth inhibition ([8]; at 33.0 µM): 54%
growth inhibition ([8]; at 100.0 µM): 61%
growth inhibition [9, 16]: -13%
growth inhibition [9, 17]: 81% (active)
growth inhibition ([9]; at 50.0 µM): 65.5%
growth inhibition ([10]; at 1.2 µM): 11%
growth inhibition ([10]; at 3.7 µM): 12%
growth inhibition ([10]; at 11.0 µM): 25%
growth inhibition ([10]; at 33.0 µM): 61%
growth inhibition ([10]; at 100.0 µM): 75% (active)
